Shown are actives, neighbours in structure and some others; about 2.2% of the full set was active somewhere.
MITF TRPM1 inh: inhibitors of MITF-driven TRPM1 promoter in melanoma cells. SK-MEL-5 TRPM1 promoter luciferase, 24 h. actives 0.83% (n = 330,000). AID 488899. inhibition, % at 12.5 µM;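 active = mean inhibition across replicates of 60% or more, whatever share of single replicates reaches that level; inconclusive = some that reach 60%, reason not given; inactive = mean inhibition across replicates below 60%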
Shn3 3UTR inh: reduces Shn3 3'UTR luciferase signal in osteoblasts; Clone20 osteoblast Shn3 3'UTR firefly luciferase, 24 h; actives 0.52% (n = 360,000); inhibition, % at 12.5 µM;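 active = mean inhibition of at least 75% with every replicate also reaching 75%; inconclusive = mean inhibition at least 75% but some replicate below; inactive = mean inhibition below 75%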
LGR2 antag: Drosophila LGR2 receptor signaling inhibition; HEK293 LGR2, CRE-luciferase, bursicon-stimulated, 4 h; inhibition, % at 9.99 µM; actives 0.35% (n = 380,000); AID 720647;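 active = drop in luminescence signal, shown as inhibition above about 50% in the replicate tests, limit read from the data, passing the limit was not always enough; inconclusive = probably only some replicates passing the limit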;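 note: agonist challenge used bursicon conditioned medium at about half maximal strength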
EWS-Fli block: EWS/Fli transcriptional activity inhibition; A673 NR0B1-luciferase reporter, viability-normalised; inhibition, % at 12.6 µM; actives 0.67% (n = 350,000);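 active = mean inhibition of at least 50% after viability correction, with every replicate also passing that limit; inconclusive = mean reaches 50% but only one of two replicates passes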;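 note: firefly luciferase signal divided by Alamar Blue viability fluorescence both relative to DMSO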
PAX8 reporter: lowers PAX8-driven luciferase in RMG-I cells. RMG-I TPO-luciferase reporter, SteadyGlo, 24 h. inhibition, % at 12.6 µM. actives 1.2% (n = 360,000);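 active = mean replicate inhibition at least 60% with every replicate also reaching 60%; inconclusive = only one of the two criteria is met; inactive = mean below 60% and not all replicates reaching 60%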;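 note: luciferase light reporting Pax8 driven TPO promoter activity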
EBV LMP1 NFkB: Epstein-Barr LMP1 NF-kappaB reporter inhibition; LMP1-induced NF-kappaB luciferase reporter cells, luminescence; inhibition, % at 12.5 µM; actives 0.69% (n = 350,000); AID 504558; in the data active = inhibition above about 41%; inconclusive = no clear call, values can overlap the other calls
Numbers stand for hits; - = inactive; ? = inconclusive; . = no result given.

SMILES	MITF TRPM1 inh	Shn3 3UTR inh	LGR2 antag	EWS-Fli block	PAX8 reporter	EBV LMP1 NFkB
COc1ccc(-n2nc([N+](=O)[O-])c(=NCc3cccnc3)n2O)cc1	-	-	.	-	146	-
CC(/C=C1\SC(=O)N(CCCC(=O)O)C1=O)=C\c1ccccc1	85	?	-	.	-	72
Cc1cccc2cccnc12	-	-	-	-	.	-
COc1ccc(/C=N/NC(=S)Nc2cccc(C(=O)O)c2)cc1OC	-	-	82.2	-	-	-
COc1ccc(OC)c(C(=O)/C=C/c2cccnc2)c1	-	-	-	-	72	-
Cc1cc(C(=O)N/N=C/c2ccc3c(c2)OCO3)c(C)n1-c1ccc(F)cc1	-	-	-	-	-	-
O=C(N/N=C/c1ccccn1)c1cc(-c2ccc(Cl)cc2)nc2ccccc12	81	-	-	-	-	-
Cc1ccc(C2CC(c3cccs3)=NN2C(=O)CCl)cc1 (stereo unspecified)	-	-	-	64.8	-	-
CC(=O)N1CCCCN2[C@H](CO)[C@H](c3ccc(C#Cc4ccccc4F)cc3)[C@@H]2C1	.	.	-	-	-	.
C[C@@H]1CN([C@@H](C)CO)C(=O)c2cccc(NS(=O)(=O)c3ccc(F)cc3)c2O[C@H]1CN(C)Cc1ccc(C(=O)Nc2ccccc2N)cc1	.	.	-	-	-	.
CCCC#Cc1cnc2c(c1)C(=O)N([C@@H](C)CO)C[C@H](C)[C@H](CN(C)C(=O)NCCC)O2	.	.	-	-	.	.
CN1[C@@H]2c3ccc(-c4ccccc4)c(=O)n3C[C@H]1[C@H](CO)[C@H]2C(=O)N1CCC(Cc2ccccc2)CC1	.	.	-	-	.	.
CCN(CC(=O)Nc1ccc(NC(C)=O)cc1)C(=O)c1cccnc1Sc1ccc(C)c(C)c1	-	-	-	-	-	41
CO[C@@H]1CN(C)C(=O)c2cc(NC(=O)c3ccc(-c4ccccc4)cc3)ccc2OC[C@@H](C)NC[C@@H]1C	.	.	-	75	-	.
C[C@H]1CCCCO[C@H](CN(C)C(=O)Nc2ccc(F)cc2)[C@@H](C)CN([C@@H](C)CO)C(=O)c2cc(NC(=O)c3ccccc3)ccc2O1	.	.	-	-	-	.
CC(C)C(Cl)=NOC(=O)Nc1ccc(S(N)(=O)=O)cc1	-	95	-	-	-	-
Cc1cc(C(=O)COC(=O)c2ccc3c(c2)OCO3)c(C)n1Cc1cccs1	-	-	.	.	.	-
O=C(Cc1ccccc1)N1CC[C@@H]2[C@H](CO)Nc3ccc(C4=CCCCC4)cc3[C@@H]21	.	.	-	-	-	.
C[C@@H]1CN([C@H](C)CO)C(=O)c2cc(NC(=O)Nc3ccc(F)cc3)ccc2O[C@@H](C)CCCCO[C@H]1CN(C)Cc1ccc2c(c1)OCO2	.	.	-	68	66	.
O=c1[nH]c(=O)n(Cc2ccc(Oc3ccccc3)cc2)cc1Br	-	-	-	-	-	-
C[C@H]1CN([C@@H](C)CO)C(=O)CCCn2cc(nn2)CO[C@@H]1CN(C)Cc1ccncc1	.	.	-	-	.	.
Cc1ccc(C)c(OCc2nc(-c3cccnc3)no2)c1	-	-	.	.	.	-
COC(=O)N=Nc1c(O)[nH]c2ccc(Br)cc12	-	-	-	-	-	-
O=C(C[C@H]1C=C[C@H](NC(=O)Nc2ccc3c(c2)OCO3)[C@@H](CO)O1)NCc1ccc2c(c1)OCO2	.	.	-	-	-	.
C[C@@H]1CCCCO[C@@H](CN(C)C(=O)Nc2ccc(F)cc2)[C@@H](C)CN([C@@H](C)CO)C(=O)c2cc(NC(=O)C3CCCCC3)ccc2O1	.	.	-	-	-	.
SMILES	MITF TRPM1 inh	Shn3 3UTR inh	LGR2 antag	EWS-Fli block	PAX8 reporter	EBV LMP1 NFkB
COc1cccc(-c2ccc3c(c2)[C@@H]2[C@@H](CCN2C(=O)NC2CCCCC2)[C@@H](CO)N3C)c1	.	.	-	-	-	.
COc1ccccc1NC(=O)CC(c1ccc(OC(C)C)cc1)c1ccccc1OC (stereo unspecified)	-	-	-	.	-	54.1
C[C@H](CO)N1C[C@H](C)[C@@H](CN(C)S(=O)(=O)c2ccccc2)OCCCC[C@H](C)Oc2ccc(NC(=O)Nc3ccc(C(F)(F)F)cc3)cc2C1=O	.	.	-	-	69.7	.
NNC(=O)c1cccc(COc2ccc(Br)cc2)c1	-	-	-	.	-	-
O=C1CCc2cc(OCCCCc3nnnn3C3CCCCC3)ccc2N1	-	-	.	-	-	73
COc1ccc(C(C#N)c2ccc(=O)[nH]n2)cc1 (stereo unspecified)	-	-	-	-	-	52
C[C@@H]1CN([C@@H](C)CO)C(=O)Cc2cc(NC(=O)CCN3CCOCC3)ccc2O[C@@H]1CN(C)Cc1ccccc1	.	.	-	-	-	.
CCN1CCN(c2ccc(S(=O)(=O)N3CCCCC3)cc2NC(=O)c2ccc([N+](=O)[O-])o2)CC1	95	-	-	-	-	-
NC(=Nc1nc(-c2ccccn2)cc2ccccc12)c1ccccn1	65	88	-	-	-	67
CN(C)CCCN(C(=O)c1cc2cc([N+](=O)[O-])ccc2s1)c1nc2cc3c(cc2s1)OCCO3	87	-	-	52	.	-
O=C(O)c1cc(N/N=C/C(Cl)=C/c2ccccc2)ccc1Cl	?	-	73	-	-	-
CN(CC1CCCO1)S(=O)(=O)c1ccc(C(=O)Nc2nc(-c3ccccn3)cs2)cc1 (stereo unspecified)	-	90	.	.	.	-
C/C(=N\NC(=O)c1cc2ccccc2cc1O)c1ccccn1	74	97	-	.	-	?
C[C@H](CO)N1C[C@H](C)[C@H](CN(C)Cc2ccc3c(c2)OCO3)Oc2ccc(NC(=O)Cn3cnnn3)cc2C1=O	.	.	-	-	.	.
Cc1cccc(C)c1NC(=S)Nc1c(C)n(C)n(-c2ccccc2)c1=O	-	-	-	-	76	-
C[C@H](CO)N1C[C@H](C)[C@@H](CN(C)Cc2ccccc2)Oc2ccc(NC(=O)Nc3cccc4ccccc34)cc2CC1=O	.	.	-	56.2	-	.
Cc1ccc(S(=O)(=O)N(C)C[C@@H]2OCCCC[C@H](C)Oc3ccc(NS(=O)(=O)c4ccc(Cl)cc4)cc3C(=O)N([C@H](C)CO)C[C@H]2C)cc1	.	.	-	-	81.4	.
Cc1[nH]c2ccccc2c(=O)c1C(=O)/C=C/c1ccccc1	85	-	74	-	103	-
CCOc1ccc(C(=O)N(CC)CC(=O)Nc2ccc3c(c2)OCCO3)cc1OCC	-	-	-	-	-	-
C[C@@H]1CN([C@H](C)CO)C(=O)c2cccc(NC(=O)CCCCCC(=O)Nc3ccccc3N)c2O[C@@H]1CN(C)S(=O)(=O)c1cccs1	.	.	-	-	-	.
O=[N+]([O-])c1ccc(Sc2nnnn2-c2ccccc2)nc1	.	.	68	-	78	.
CCC(=O)N1C[C@H](O)COC[C@H]2O[C@H](CC(=O)N3CCCCC3)CC[C@@H]21	.	.	-	-	-	.
O=C(O)c1cc(N/N=C/c2ccc3c(c2)OCCO3)ccc1Cl	82	-	71	-	-	45

Screening data (PubChem)
